The supplement of paper PMC10981050
Several values for one entry are separate records, joined by “and”; a condition that tells them apart may be missing. Equal entries are not always repeated. Structures can show the parent of a compound that is named as a salt.

Columns and labels:
Assay in all cases: cell viability relative to vehicle control; higher = less cytotoxic
Conditions in all cases: 10 µM
K562 = tested on: K562
Outline: (§1)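 Each screen used CRISPR-edited mutant and wild-type clones from four leukaemia lines. Compounds were acoustically dispensed at a single 10 µM dose, and CellTiter-Glo luminescence was read after 48 h with the supernatant first removed. Viability was analysed in Genedata Screener and given as percent of the on-plate vehicle control.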

MARIMO = tested on: MARIMO
Outline: as §1

MOLM14 = tested on: MOLM14
Outline: as §1

OCI-AML2 = tested on: OCI-AML2
Outline: as §1

| Structure (SMILES) | cell viability (K562; SRSF2 genotype: SRSF2 P95H/wt) | cell viability (K562; SRSF2 genotype: SRSF2 wt/wt) [%] | cell viability (MARIMO; SRSF2 genotype: SRSF2 P95H/wt) [%] | cell viability (MARIMO; SRSF2 genotype: SRSF2 wt/wt) [%] | cell viability (MOLM14; SRSF2 genotype: SRSF2 P95H/wt) [%] | cell viability (MOLM14; SRSF2 genotype: SRSF2 wt/wt) [%] | cell viability (OCI-AML2; SRSF2 genotype: P95H/wt) [%] | cell viability (OCI-AML2; SRSF2 genotype: wt/wt) [%] |
| --- | --- | --- | --- | --- | --- | --- | --- | --- |
| Cc1cc(Nc2cc(N3CCN(C)CC3)nc(/C=C/c3ccccc3)n2)n[nH]1 | 19.4% and 23.7% | 18.3 | 36 | 26.5 | 2.58 | 5.88 | 6.21 | 14.9 |
| O=C(c1cccc(Br)c1)N1CCC(N2CCCC2)CC1 | 105% and 98.6% | 91.6 | 92.3 | 110 | 105 | 105 | 87.9 | 101 |
| CC(C)n1c(/C=C/C(O)CC(O)CC(=O)O)c(-c2ccc(F)cc2)c2ccccc21 (stereo not given) [Fluvastatin sodium (Lescol)] | 80.8% and 90.5% | 69.6 | 45.5 | 46.6 | 77.7 | 89.3 | 36.8 | 46.5 |
| C=C[C@@H]1C[C@]1(NC(=O)[C@@H]1C[C@@H](Oc2ncc(OC)c3ccc(Cl)cc23)CN1C(=O)[C@@H](NC(=O)OC(C)(C)C)C(C)(C)C)C(=O)NS(=O)(=O)C1CC1 [Asunaprevir] | 88.6% and 75.8% | 78.8 | 103 | 109 | 96.3 | 97.9 | 108 | 110 |
| NC[C@H](O)c1ccc(O)c(O)c1 [Noradrenaline bitartrate monohydrate (Levoph] | 86.5% and 94.4% | 98.2 | 92.6 | 94.3 | 85.7 | 93.7 | 96.7 | 103 |
| CC(C)(NS(=O)(=O)c1ccc2c(Cl)cnc(N=C(N)N)c2c1)C(=O)O | 102% and 104% | 104 | 101 | 111 | 101 | 102 | 99.1 | 117 |
| COc1cc(Nc2ncc(F)c(Nc3ccc4c(n3)NC(=O)C(C)(C)O4)n2)cc(OC)c1OC | 99.2% and 103% | 104 | 83.7 | 85.8 | 22.3 | 19.6 | 41.2 | 47.7 |
| O=C(N/N=C/c1cc(O)c(O)cc1O)c1cc2ccccc2cc1O [Dyngo-4a] | 78.9% and 81.5% | 78 | 67.3 | 89.5 | 64.9 | 72 | 85.1 | 79.3 |
| CCN(CC)CCNC(=O)c1c(C)[nH]c(/C=C2\C(=O)Nc3ccc(F)cc32)c1C [Sunitinib] | 22.8% and 26.6% | 17.6 | 23.4 | 23.4 | 0.2 | 0.37 | 0.48 | 2.85 |
| CCCCOc1c(C(=O)c2c(F)cc(C)cc2F)c[nH]c2nncc1-2 | 104% and 105% | 114 | 72.6 | 84.8 | 68.8 | 87.7 | 57.1 | 59.5 |
| CO[C@H]1/C=C/O[C@@]2(C)Oc3c(C)c(O)c4c(O)c(c(/C=N/N5CCN(C)CC5)c(O)c4c3C2=O)NC(=O)/C(C)=C\C=C\[C@H](C)[C@H](O)[C@@H](C)[C@@H](O)[C@@H](C)[C@H](OC(C)=O)[C@@H]1C [Rifampin] | 106% and 97.3% | 93.9 | 99.9 | 116 | 83.1 | 95.7 | 96.4 | 105 |
| CO[C@H]1[C@H](O)[C@@H](O)[C@@H](O)[C@H](O)[C@@H]1O [D-Pinitol] | 114% and 107% | 112 | 108 | 110 | 105 | 102 | 112 | 113 |
| COC(=O)C1=C(C)NC(C)=C(C(=O)OCCN2CCN(C(c3ccccc3)c3ccccc3)CC2)C1c1cccc([N+](=O)[O-])c1 (stereo not given) [Manidipine dihydrochloride (CV-4093)] | 60.3% and 62.1% | 53.6 | 67.1 | 68.6 | 55.2 | 57.7 | 42.5 | 46.8 |
| OC[C@H]1O[C@@H](c2ccc(Cl)c(Cc3ccc(O[C@H]4CCOC4)cc3)c2)[C@H](O)[C@@H](O)[C@@H]1O | 89.6% and 87.1% | 94.4 | 89.4 | 102 | 94.3 | 93.8 | 93.1 | 105 |
| COc1ccc(S(=O)(=O)Nc2cccnc2Nc2ccc(O)cc2)cc1 | 16.4% and 39.8% | 36.7 | 7.19 | 9.01 | 16.8 | 5.56 | 9.51 | 11.2 |
| CC(C)(C)c1cc(O)c(C(C)(C)C)cc1O | 97% and 97.5% | 95.7 | 73.4 | 92.5 | 88.8 | 93.5 | 86.2 | 93.3 |
| Cc1ccc2nc(CN(CCN(Cc3nc4ccc(C)cc4[nH]3)Cc3nc4ccc(C)cc4[nH]3)Cc3nc4ccc(C)cc4[nH]3)[nH]c2c1 | 1.04% and 0.84% | 1.19 | 0.68 | 0.61 | 0.58 | 0.53 | 0.47 | 0.63 |
| Cc1cc(C(C)(C)C)cc(C)c1CC1=NCCN1 [Xylometazoline HCl] | 92.4% and 97.6% | 99.5 | 95.4 | 105 | 102 | 103 | 93.4 | 99.7 |
| CO[C@H]1O[C@@H]2O[C@@]3(C)CC[C@H]4[C@H](C)CC[C@@H]([C@H]1C)[C@@]24OO3 [Artemether] | 84.4% and 83.7% | 80.4 | 81 | 90.5 | 85.6 | 90.1 | 86.3 | 86.6 |
| Nc1ccc(Cl)cc1C(=O)C(F)(F)F [4-Chloro-2-(trifluoroacetyl)aniline hydrochl] | 106% and 98.3% | 112 | 101 | 99.5 | 105 | 109 | 105 | 115 |

| Structure (SMILES) | cell viability (K562; SRSF2 genotype: SRSF2 P95H/wt) | cell viability (K562; SRSF2 genotype: SRSF2 wt/wt) [%] | cell viability (MARIMO; SRSF2 genotype: SRSF2 P95H/wt) [%] | cell viability (MARIMO; SRSF2 genotype: SRSF2 wt/wt) [%] | cell viability (MOLM14; SRSF2 genotype: SRSF2 P95H/wt) [%] | cell viability (MOLM14; SRSF2 genotype: SRSF2 wt/wt) [%] | cell viability (OCI-AML2; SRSF2 genotype: P95H/wt) [%] | cell viability (OCI-AML2; SRSF2 genotype: wt/wt) [%] |
| --- | --- | --- | --- | --- | --- | --- | --- | --- |
| Cc1cccc(CN2CCN(C(c3ccccc3)c3ccc(Cl)cc3)CC2)c1 (stereo not given) [Meclizine dihydrochloride] | 87.7% and 94.2% | 91.5 | 92.2 | 105 | 86.2 | 91.2 | 86.4 | 83.2 |
| Cc1nc(-c2cn3c(n2)-c2ccc(-c4cnn(C(C)(C)C(N)=O)c4)cc2OCC3)n(C(C)C)n1 | 74.5% and 79.4% | 72.8 | 45.2 | 42 | 32.3 | 40.1 | 8.91 | 22.8 |
| O=C(O)CCCc1ccccc1 [Sodium Phenylbutyrate] | 110% and 98.8% | 105 | 100 | 109 | 96.9 | 102 | 94.8 | 100 |
| Nc1nc(-c2ccco2)c2cnn(Cc3ccccc3F)c2n1 [A2AR antagonist 1] | 76% and 77.7% | 72.9 | 73.4 | 70.2 | 88.9 | 98.6 | 91.6 | 88.5 |
| CN(CC(=O)N(Cc1ccc(C2CCCCC2)cc1)c1ccc(C(=O)O)c(O)c1)S(=O)(=O)c1c(F)c(F)c(F)c(F)c1F | 38% and 23.1% | 13.9 | 57.8 | 28.6 | 0.63 | 0.38 | 1.74 | 5.48 |
| CC(C)c1cnn2c(NCc3ccccc3-n3cccn3)nc(OC3CCCNC3)nc12 (stereo not given) | 5.8% and 12.8% | 9.75 | 0.54 | 0.75 | 0.56 | 0.56 | 0.46 | 1.89 |
| O=C(Nc1cccc2c(=O)cc(-c3nnn[nH]3)oc12)c1ccc(OCCCCc2ccccc2)cc1 [Pranlukast] | 103% | 104 | 106 | 114 | 101 | 104 | 105 | 113 |
| CC1=CC(=O)c2ccccc2C1=O [Menadione] | 95.2% and 95.7% | 108 | 98.9 | 93.1 | 91.1 | 102 | 14.8 | 12.8 |
| CCCCNc1ncc(C(=O)NCc2ccc(-n3ccnc3)cc2)c(NC2CCC(O)CC2)n1 (stereo not given) | 84.4% | 72.8 | 73 | 83.9 | 25.6 | 20.8 | 48.4 | 52.1 |
| CC1(C)S[C@@H]2[C@H](NC(=O)[C@H](N)c3ccccc3)C(=O)N2[C@H]1C(=O)OCOC(=O)[C@@H]1N2C(=O)C[C@H]2S(=O)(=O)C1(C)C [Sultamicillin] | 100% and 98.8% | 106 | 93.1 | 101 | 97.2 | 102 | 103 | 116 |
| COc1cc(N2CCC(N3CCN(C)CC3)CC2)ccc1Nc1ncc(Cl)c(Nc2ccccc2S(=O)(=O)C(C)C)n1 | 78.8% and 75.5% | 72.5 | 36.4 | 30.1 | 7.58 | 12.7 | 7.82 | 16.6 |
| COC(=O)C[C@](O)(CCCC(C)(C)O)C(=O)O[C@@H]1C(OC)=C[C@]23CCCN2CCc2cc4c(cc2[C@H]13)OCO4 [Homoharringtonine] | 12.4% and 19.9% | 23 | 9.06 | 4.23 | 1.21 | 1.06 | 5.52 | 11.4 |
| O=C(O)c1cc2cccc([N+](=O)[O-])c2[nH]1 | 103% and 105% | 103 | 98.9 | 107 | 106 | 101 | 111 | 111 |
| CCOC(=O)c1ccc(O)c(OC)c1 [Ethyl Vanillate] | 97.5% and 92.9% | 100 | 105 | 108 | 94.1 | 104 | 103 | 91.1 |
| C[C@@H](O)[C@H]1C(=O)N2C(C(=O)OCOC(=O)C(C)(C)C)=C(SC3CN(C4=NCCS4)C3)[C@H](C)[C@H]12 [Tebipenem pivoxil (L-084)] | 99.2% and 99.3% | 90 | 90.5 | 84.3 | 88.7 | 95.2 | 103 | 97.2 |
| CCC(C)(C)c1ccc(CC(C)CN2C[C@@H](C)O[C@@H](C)C2)cc1 (stereo not given in full) [Amorolfine Hydrochloride] | 79.9% and 81.9% | 99.7 | 66.2 | 71.5 | 81.8 | 81.4 | 49.3 | 71.5 |
| CC(C)=CCC[C@](C)(O[C@@H]1O[C@H](CO[C@@H]2OC[C@@H](O)[C@H](O)[C@H]2O)[C@@H](O)[C@H](O)[C@H]1O)[C@H]1CC[C@]2(C)[C@@H]1[C@H](O)C[C@@H]1[C@@]3(C)CC[C@H](O[C@@H]4O[C@H](CO)[C@@H](O)[C@H](O)[C@H]4O[C@@H]4O[C@H](CO)[C@@H](O)[C@H](O)[C@H]4O)C(C)(C)[C@@H]3CC[C@]12C [Ginsenoside Rb3] | 101% and 96.7% | 108 | 103 | 103 | 109 | 102 | 101 | 101 |
| COc1cc(-c2cn(C)c(=O)c3cnccc23)cc(OC)c1CN(C)C | 104% and 95.7% | 105 | 99.4 | 87.2 | 103 | 95.9 | 98.6 | 113 |
| CCOCC(O)COc1ccc(NC(=O)CC[S+](C)C)cc1 (stereo not given) [Suplatast tosylate] | 100% | 103 | 97.7 | 109 | 105 | 105 | 97.7 | 110 |
| Cc1cc(F)c(C(=O)Nc2cccc(-c3nncn3C(C)C)n2)cc1-n1cnc(C2CC2)c1 [Selonsertib (GS-4997)] | 78.6% and 86.2% | 82 | 57.1 | 72.1 | 63.5 | 68.5 | 49.5 | 62 |
